Values without a mark were called inactive. Inconclusive results are not listed. Active and inactive are the calls of the source. Unless noted, calls follow the shape of the dose curve; as a rule, active = well fitted curve in the direction sought with a large enough effect in the repeat runs; inconclusive = weak or mixed curves; inactive = no such curve, though single readings can be large; an effect the other way counts as inactive or inconclusive.

The target in assay [1] is Luciferin 4-monooxygenase (Photinus pyralis) (UniProt P08659). The assay is described as follows: qHTS assay to identify small molecule inhibitors of firefly luciferase (AID 1224835). Also: nearly all actives have a fitted effect of over 25% in size. The method in brief:
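Biochemical qHTS: compounds run as interplate titrations against purified firefly enzyme, with D-luciferin and ATP each at its KM concentration. Light output recorded by CCD imaging.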
On the technique in general: In qHTS, concentration-response curves come from the screen itself.

The nature of assay [2]: qHTS assay to identify small molecule agonists of the constitutive androstane receptor (CAR) signaling pathway - cell viability counter screen (AID 1224836). Also: nearly all actives have a fitted effect of over 45% in size. A digest of the protocol: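 23 h treatment, 37 C, 5% CO2. Cell line: HepG2 stably expressing hCAR with a CYP2B6-2.2kb construct. Co-treatment: PK11195, 0.75 uM final. Read-out: CellTiter-Fluor fluorescence intensity.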

Assay [3] can be described thus: qHTS assay to identify small molecule antagonists of the constitutive androstane receptor (CAR) signaling pathway - cell viability counter screen (AID 1224837). Also: nearly all actives have a fitted effect of over 45% in size. A digest of the protocol:
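Counter screen run in HepG2-CYP2B6-hCAR cells: 4 hr settle, compound titration (15 concentrations) with 50 nM CITCO, 23 hr at 37 C/5% CO2, CellTiter-Fluor fluorescence.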

Assay [4] addresses Nuclear receptor subfamily 1 group I member 3 (Homo sapiens) (UniProt Q14994). The assay is described as follows: qHTS assay to identify small molecule antagonists of the constitutive androstane receptor (CAR) signaling pathway (AID 1224838).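 Also: HepG2 cells stably expressing hCAR with CYP2B6 luciferase reporter stimulated by CITCO; nearly all actives have a fitted effect of over 40% in size.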 A digest of the protocol: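 Cell line: HepG2 double-stable for hCAR and CYP2B6-2.2kb reporter. Agonist: CITCO, 50 nM final. Compounds: 15 concentrations, 24 h, 37 C. Detection: ONE-Glo luminescence.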

Assay [5] has the same target. The assay is described as follows: qHTS assay to identify small molecule agonists of the constitutive androstane receptor (CAR) signaling pathway (AID 1224839).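 Also: HepG2 cells stably carrying human CAR and a CYP2B6 luciferase reporter; nearly all actives have a fitted effect of over 15% in size.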 The method in brief: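 Compounds tested at 15 concentrations on HepG2 cells stably harbouring hCAR and CYP2B6-2.2kb reporter constructs, co-treated with PK11195 (0.75 uM final), 24 h at 37 C; luminescent reporter signal quantified.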

Assay [6] can be described thus: qHTS assay to identify small molecule antagonists of the estrogen related receptor signaling pathway with the pleiotropic PPARgamma coactivator (PGC) from Tox21 10K library - cell viability counter screen (AID 1224840; active = well fitted cell-killing curve with a large enough effect in the repeat runs, not every such curve was filed as active; also: nearly all actives have a fitted effect of over 40% in size). The method in brief:
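Following seeding of 2,000 PGC/ERR cells/well and 6 hours' incubation, test compounds were delivered in DMSO. The plates then sat 17.5 hours at 37 C before a fluorogenic live-cell protease reagent (CellTiter-Fluor) was read after 30 min.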

The target in assay [7] is Thyrotropin receptor (Homo sapiens) (UniProt P16473). The assay is described as follows: qHTS assay to identify small molecule agonists of the thyroid stimulating hormone receptor (TSHR) signaling pathway (AID 1224843; calls by dose curve; also: nearly all actives have a fitted effect of over 45% in size). The method in brief:
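Steps: seed 800 TSHR-HEK293 cells per well; add test compound and hold 30 min at ambient temperature; dispense cAMP-d2 then anti-cAMP cryptate; incubate 1 h at ambient; measure fluorescence intensity.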

Assay [8] in a line: qHTS assay to identify small molecule agonists of the hypoxia (HIF-1) signaling pathway - cell viability counter screen (AID 1224844; calls by dose curve; also: nearly all actives have a fitted effect of over 50% in size). A digest of the protocol:
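Cells (HRE-bla ME-180, 2,000 per well) sat 5 hrs at 37C, got compound for 17 hrs, were read for CCF4-AM FRET, and were finally lysed with CellTiter-Glo for a 30 min room-temperature luminescence read.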

A short description of assay [9]: qHTS assay to identify small molecule agonists of H2AX (AID 1224845; active = well fitted activation curve with a large enough effect in the signal ratio in the repeat runs, not every such curve was filed as active; the % refers to the signal ratio). A digest of the protocol: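 Wild-type CHO-K1 cells, plated overnight, exposed 3hr at 37C to 15 concentrations (0.76% DMSO final). Lysed, then HTRF anti-pH2AX (S139) cryptate and anti-H2AX-d2 antibodies, 24 hr room temperature; 665/620 nm emission read.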
A short description of assay [10]: qHTS assay to identify small molecule agonists of the hypoxia (HIF-1) signaling pathway (AID 1224846; active = well fitted activation curve with a large enough effect in the signal ratio in the repeat runs, not every such curve was filed as active; the % refers to the signal ratio). The method in brief:
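A low-serum medium (0.5% dialyzed FBS) holding 2,000 HRE-bla ME-180 cells per well is preincubated for 5 hrs, dosed with compounds by pintool, and kept a further 17 hrs at 37C, 5% CO2 before CCF4-AM FRET detection of beta-lactamase.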

The nature of assay [11]: qHTS assay to identify small molecule agonists of H2AX - cell viability counter screen (AID 1224847; calls by dose curve; also: top concentration of the series differs between compounds; nearly all actives have a fitted effect of over 30% in size). The method in brief:
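Compounds tested at 15 concentrations were incubated 3 hr at 37C with wild-type CHO-K1 cells; cellular ATP-based luminescence (CellTiter-Glo) indicated viability.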

A short description of assay [12]: qHTS RealTime-Glo MT Cell Viability Assay in HepG2 cells - 24 hour (AID 1224867). Also: nearly all actives have a fitted effect of over 50% in size. The method in brief: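 Cell number in HepG2 cultures estimated from NanoLuc luminescence generated by metabolic reduction of a prosubstrate by living cells. The homogeneous, nonlytic format allowed repeated reads at 0, 8, 16, 24, 32 and 40 h of compound exposure.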
Assay [13] can be described thus: qHTS RealTime-Glo MT Cell Viability Assay in HEK293 cells - 32 hour (AID 1224868). Also: nearly all actives have a fitted effect of over 50% in size. Also: potency is read from the fitted curve at half-maximal effect. The method in brief: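 Homogeneous bioluminescent viability format in HEK293 cells (600 cells/well). Following 5 h at 37 C/5% CO2, 23 nL compound was pintooled; the signal was measured repeatedly during 40 h incubation.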
Assay [14] is described as follows: A CellTox Green Cytotoxicity Assay to monitor cytotoxicity in HEK293 cells - 0 hour (AID 1224869). Also: nearly all actives have a fitted effect of over 50% in size. A digest of the protocol:
(§1)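 Fluorescence intensity, read at 0, 8, 16, 24, 32 and 40 h of compound treatment, reflected dye binding to DNA of dead HEK293 cells; compounds (23 nL, DMSO) were added 5 h after plating cells with reagent.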

Assay [15] in a line: qHTS RealTime-Glo MT Cell Viability Assay in HepG2 cells - 40 hour (AID 1224870). Also: nearly all actives have a fitted effect of over 50% in size. The method in brief:
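HepG2 cells (600/well) mixed with RealTime-Glo MT reagent, settled 5 h at 37 C/5% CO2 before compound addition. Nonlytic NanoLuc luminescence from viable-cell prosubstrate reduction read repeatedly during 40 h treatment at 37 C.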

A short description of assay [16]: A CellTox Green Cytotoxicity Assay to monitor cytotoxicity in HEK293 cells - 40 hour (AID 1224871). Also: nearly all actives have a fitted effect of over 45% in size. Also: potency is read from the fitted curve at half-maximal effect. The method in brief:
as §1

A short description of assay [17]: qHTS assay to identify small molecule antagonists of the estrogen related receptor signaling pathway with the pleiotropic PPARgamma coactivator (PGC) from Tox21 10K library (AID 1224841; call rule not given here). The method in brief: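 qHTS antagonist format: PGC/ERR cells, 2k/well, compound in DMSO by pin transfer after 6 h attachment, 18 h treatment at 37 C, One-Glo luminescence read at 30 min.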

Assay [18] can be described thus: qHTS assay to identify small molecule agonists of the estrogen related receptor signaling pathway with the pleiotropic PPARgamma coactivator (PGC) from Tox21 10K library (AID 1224842). Also: nearly all actives have a fitted effect of over 15% in size. The method in brief: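 PGC/ERR reporter cell line, 2,000 cells per well, incubated 6 h at 37 C before 23 nL compound in DMSO was added. After 18 h at 37 C, One-Glo luminescence read following 30 min at room temperature.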

Assay [19] in a line: qHTS assay to identify small molecule agonists of the estrogen related receptor (ERR) signaling pathway from Tox21 library (AID 1224849; calls by dose curve; also: nearly all actives have a fitted effect of over 15% in size). The following applies: ERR reporter cell line, ONE-Glo luciferase, 18 h. A digest of the protocol:
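Screening used an NTP-provided ERR luciferase cell line. Compounds in DMSO were added 6 h after seeding and left 18 h at 37 C before a 30 min ONE-Glo step and luminescence reading.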

Assay [20] is described as follows: qHTS assay to identify small molecule antagonists of the estrogen related receptor (ERR) signaling pathway from Tox21 library (AID 1224848). Also: nearly all actives have a fitted effect of over 50% in size. A digest of the protocol: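 Luminescent reporter read-out (ONE-Glo) from NTP's ERR cell line after 18 h treatment at 37 C with DMSO-dissolved Tox21 compounds; cells pre-plated 6 h beforehand at 2,000 per well.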
% is scaled to controls: 0 for no effect and ±100 for the full control effect.

Sequence of Luciferin 4-monooxygenase (Photinus pyralis) (P08659 whole entry, looked up): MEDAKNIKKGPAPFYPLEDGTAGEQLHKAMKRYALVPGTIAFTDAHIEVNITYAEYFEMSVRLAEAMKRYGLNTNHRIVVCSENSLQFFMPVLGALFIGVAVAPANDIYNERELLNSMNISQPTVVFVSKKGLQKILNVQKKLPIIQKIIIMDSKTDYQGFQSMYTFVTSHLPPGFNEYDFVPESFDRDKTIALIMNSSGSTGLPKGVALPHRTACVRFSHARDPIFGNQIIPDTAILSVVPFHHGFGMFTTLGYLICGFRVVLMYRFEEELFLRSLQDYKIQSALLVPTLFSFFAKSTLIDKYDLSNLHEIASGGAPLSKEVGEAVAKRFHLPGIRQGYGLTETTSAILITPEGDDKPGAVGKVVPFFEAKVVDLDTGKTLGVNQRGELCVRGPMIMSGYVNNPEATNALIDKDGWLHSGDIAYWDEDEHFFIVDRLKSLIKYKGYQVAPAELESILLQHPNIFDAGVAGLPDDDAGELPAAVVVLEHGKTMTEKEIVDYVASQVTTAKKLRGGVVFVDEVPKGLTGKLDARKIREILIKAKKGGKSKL
Sequence of Nuclear receptor subfamily 1 group I member 3 (Homo sapiens) (Q14994 whole entry, looked up): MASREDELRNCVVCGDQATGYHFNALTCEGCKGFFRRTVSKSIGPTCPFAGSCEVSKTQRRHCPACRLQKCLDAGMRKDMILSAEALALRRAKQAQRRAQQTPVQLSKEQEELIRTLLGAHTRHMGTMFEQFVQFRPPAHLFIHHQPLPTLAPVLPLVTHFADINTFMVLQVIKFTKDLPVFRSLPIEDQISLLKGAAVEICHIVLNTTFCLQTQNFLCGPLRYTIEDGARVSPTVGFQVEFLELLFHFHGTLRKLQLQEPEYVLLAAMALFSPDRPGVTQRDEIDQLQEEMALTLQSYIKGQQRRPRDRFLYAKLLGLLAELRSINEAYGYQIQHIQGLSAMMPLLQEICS
Sequence of Thyrotropin receptor (Homo sapiens) (P16473 whole entry, looked up): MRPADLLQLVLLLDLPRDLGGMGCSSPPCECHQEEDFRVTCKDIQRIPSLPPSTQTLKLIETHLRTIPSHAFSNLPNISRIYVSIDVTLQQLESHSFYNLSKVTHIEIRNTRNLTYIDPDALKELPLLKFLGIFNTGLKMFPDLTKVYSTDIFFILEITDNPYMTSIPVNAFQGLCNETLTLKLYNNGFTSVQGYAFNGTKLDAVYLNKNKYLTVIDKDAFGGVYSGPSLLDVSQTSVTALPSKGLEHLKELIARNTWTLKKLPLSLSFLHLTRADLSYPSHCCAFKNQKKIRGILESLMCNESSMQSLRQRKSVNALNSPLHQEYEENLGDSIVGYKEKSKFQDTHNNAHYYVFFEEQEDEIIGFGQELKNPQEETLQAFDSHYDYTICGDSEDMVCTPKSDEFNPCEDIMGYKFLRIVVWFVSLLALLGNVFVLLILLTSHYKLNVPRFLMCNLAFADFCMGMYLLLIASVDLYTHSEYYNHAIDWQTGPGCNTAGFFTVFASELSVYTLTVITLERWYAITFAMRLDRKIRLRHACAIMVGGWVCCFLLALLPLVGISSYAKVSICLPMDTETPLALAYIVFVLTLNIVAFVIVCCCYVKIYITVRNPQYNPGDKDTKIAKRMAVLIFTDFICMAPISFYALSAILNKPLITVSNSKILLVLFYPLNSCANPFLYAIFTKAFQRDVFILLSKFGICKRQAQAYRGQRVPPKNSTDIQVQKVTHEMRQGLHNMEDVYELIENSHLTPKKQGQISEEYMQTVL

Take `CC(=O)OCC=C(C)C`: the Potency result in [1], in assay [2], in assay [3], in assay [4], in assay [5] and in assay [6] was “inactive” throughout. Also, the Potency entry in assay [7], in [8], in [9], in assay [10], in assay [11] and in assay [12] was “inactive” in each case. Moreover, the Potency result in assay [13], in assay [14], in [15] and in assay [16] was “inactive” each time.
In the case of `O=C(O)c1cccc(C(F)(F)F)c1`, the Potency result in assay [1], in [2], in [3], in [4], in assay [5] and in assay [6] was “inactive” each time. Further, the Potency result in [17], in [18], in [7], in assay [8], in [9] and in [10] was “inactive” throughout. In addition, the Potency entry in [11], in [12], in assay [13], in assay [15] and in assay [16] was “inactive” in each case. In addition, in assay [19] (at 92.4 µM (top of the series)), the activity change, positive = activation was -2.71%.
Take `CCC(CC)C(C)CCOC(C)=O` (stereo not drawn): the Potency result in assay [1], in assay [2], in [3], in assay [4], in assay [5] and in assay [6] was “inactive” each time. Moreover, the Potency entry in assay [7], in assay [8], in assay [9], in assay [10], in assay [11] and in assay [12] was “inactive” in each case. Moreover, the Potency result in [13], in [14] and in assay [15] was “inactive” in each case.
In the case of `CCCCCCCC/C=C\CCCCCCCCN`, the Potency result in assay [1], in [2], in [3], in assay [4], in assay [5] and in [6] was “inactive” throughout. Besides, the Potency result in assay [17], in [18], in assay [7], in [8], in assay [9] and in assay [11] was “inactive” throughout. Further, in assay [14], the Potency entry was “inactive”. For the same compound, the activity change, positive = activation in assay [19] (at 42.5 µM (top of the series)) was -2.95%. Besides, the Potency in assay [13] and in [16] was 23.9 µM (active) in each case.
On to `CCOC(=O)NNc1ccc(N(CC)CC(C)O)nn1` (stereo not drawn), for which the Potency result in assay [1], in assay [2], in assay [3], in assay [4], in [5] and in assay [6] was “inactive” each time. Also, the Potency result in assay [17], in assay [18], in assay [7], in assay [8], in assay [11] and in assay [12] was “inactive” each time. The Potency result in [13] and in [15] was “inactive” in each case. Besides, the activity change, positive = activation in assay [19] (at 42.5 µM (top of the series)) was 0.457%.
Take `NC(=S)NC(N)=S`: the Potency result in assay [1], in [2], in assay [3], in assay [4], in assay [5] and in [6] was “inactive” throughout. In addition, the Potency entry in assay [7], in assay [8], in assay [9], in assay [11], in [12] and in assay [13] was “inactive” in each case. Also, the Potency entry in assay [14], in [15] and in assay [16] was “inactive” in each case.
Turning to `CCCCCCCC`, the Potency entry in assay [1], in assay [2], in assay [3], in assay [4], in [5] and in assay [6] was “inactive” throughout. Moreover, the Potency result in [18], in assay [7], in assay [8], in [9], in [10] and in [11] was “inactive” throughout. In addition, the Potency entry in assay [20], in assay [13], in assay [14], in assay [15] and in [16] was “inactive” in each case. Further, the activity change, positive = activation in assay [19] (at 92.4 µM (top of the series)) is 4.82%.

The values are drawn from PubChem BioAssay (Tox21).
